An excerpt weighted towards active compounds, which were near 2.6% of everything screened.
PRMT1 inh: inhibitors of human PRMT1 | Q99873 | recombinant PRMT1, activity-based probe fluorescence polarization | inhibition, % at 2.79 µM | actives 1.3% (n = 370,000);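 active = inhibition above about 21% made by adding two undisclosed values, limit read from the data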
Target sequence (Q99873 whole entry, looked up): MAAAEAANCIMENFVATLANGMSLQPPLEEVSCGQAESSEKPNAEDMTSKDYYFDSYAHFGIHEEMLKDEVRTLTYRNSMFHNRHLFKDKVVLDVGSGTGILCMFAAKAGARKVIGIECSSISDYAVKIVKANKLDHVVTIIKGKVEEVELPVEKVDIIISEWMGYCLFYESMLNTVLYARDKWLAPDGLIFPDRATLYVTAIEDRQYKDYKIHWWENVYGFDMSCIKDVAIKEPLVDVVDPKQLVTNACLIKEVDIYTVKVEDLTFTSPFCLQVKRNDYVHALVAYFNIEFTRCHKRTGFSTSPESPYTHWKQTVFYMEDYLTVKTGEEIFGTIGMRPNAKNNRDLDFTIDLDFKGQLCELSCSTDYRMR
TLR4-MyD88 BLA: inhibitors of human TLR4-MyD88 binding. O00206+Q99836. HeLa CL3-4 TLR4/MyD88 BLA complementation, FRET ratio. inhibition, % at 8.4 µM. actives 0.18% (n = 200,000); in the data active = inhibition above about 25%;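 also: 0% = vehicle and 100% = reference inhibitor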
ABHD5-PLIN5 inh: inhibitors of human ABHD5-perilipin-5 interaction. Split G. princeps luciferase complementation, luminescence, 4 h. inhibition, % at 4 µM. actives 0.78% (n = 360,000). AID 602281;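 active = inhibition above the mean inhibition across every tested compound plus 3 SD, cut at about 22% in these data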;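 also: 0% = DMSO only wells and the 100% control is not disclosed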
NOD2 RIPK2 PPI: NOD2-RIPK2 protein interaction inhibition; AID 624267; CHO BLA complementation NOD2-RIPK2, CCF4 ratio; inhibition, % at 4.98 µM; actives 0.38% (n = 360,000); O43353; in the data active = inhibition above about 21%;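 also: 0% = vehicle only and 100% = reference blocker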
TLR9-MyD88 inh: TLR9-MyD88 interaction inhibition; Q9NR96+Q99836; CHO BLA complementation TLR9-MyD88, CCF4 FRET ratio; inhibition, % at 4.98 µM; actives 0.21% (n = 340,000); AID 504734;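 active = inhibition above the mean over all tested compounds plus 3 SD, cut at about 21% in these data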;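 also: 0% = DMSO only wells and 100% = clavulanate BLA inhibitor control wells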
Exocytosis inh: blocks lytic granule exocytosis. TALL-104 LAMP-1 surface exposure, flow cytometry; cells stimulated with thapsigargin and PMA. inhibition, % at 10 µM. actives 0.66% (n = 360,000);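 active = inhibition above about 55%, limit read from the data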
* = called active by the depositor; . = not tested or not shown.

SMILES	PRMT1 inh	TLR4-MyD88 BLA	ABHD5-PLIN5 inh	NOD2 RIPK2 PPI	TLR9-MyD88 inh	Exocytosis inh
Cc1ccc(-c2ccc(/C=C3\C(=O)ON=C3c3ccccc3)o2)c([N+](=O)[O-])c1	5	14	12	3	3	106*
CCOC(=O)Cc1csc(NC(=O)NC2(C(F)(F)F)Oc3cc(Cl)c(Cl)cc3O2)n1	9	-2	-1	-6	-10	0
CCOc1ccc(CN(C)C(=O)[C@H](Cc2ccccc2)NC(=O)OCc2ccccc2)cc1OC	0	.	5	-8	7	56*
O=S(=O)(CC1NCCc2ccccc21)NCc1ccc(F)cc1 (configuration not stated)	8	.	.	.	.	.
CCOC(=O)c1c(NC(=O)c2cccs2)sc2c1CC(C)(C)OC2	0	2	-2	-5	3	67*
OCCN1CCN(C(=S)c2ccc(Br)cc2)CC1	22*	-18	-1	-8	-1	2
COc1ccc(/C=C/C(=O)c2ccc[nH]2)c(OC)c1OC	1	-23	0	-9	-7	-2
CC(=O)Nc1cccc(NC(=O)Cc2cccs2)c1	0	.	7	4	-1	10
CCc1cccc(-n2c(C)cc(O)cc2=O)c1	-1	.	.	.	.	.
CCCCCCNC(=O)O[C@H]1Cn2c(=O)ccc(=O)n2[C@@H]2CN(S(=O)(=O)c3ccc(C)cc3)C[C@]12O	0	.	23*	2	6	7
C[C@H]1CCC/C=C/[C@@H]2C[C@H](O)C[C@H]2[C@H](O)[C@H](S(=O)c2ccc(O)cc2)CC(=O)O1 (some centres not stated)	73*	.	-47	-7	-5	41
O=c1c2ccccc2nc2n1CCc1ccc(Br)cc1-2	4	.	-6	-13	.	-8
CN(C)c1ccc(C=c2c3ccccc3n3c2cc(-c2ccccc2)[n+]3C)cc1	0	.	18	13	-12	89*
C=CCN=C1NC(c2ccccc2)C(C(=O)OC)=C(C)N1Cc1ccccc1C(F)(F)F (configuration not stated)	6	.	.	.	.	.
C/C(=C\C(=O)c1ccccc1)Nc1ccc(O)cc1	31*	7	-21	-5	-8	-2
Cc1ccc(-n2c(COc3ccccc3)nnc2SCC(=O)Nc2ccc3c(c2)OCO3)cc1	-1	.	.	.	.	.
O=C(CCCN1C(=O)/C(=C\c2ccco2)SC1=S)Nc1ccc2ccccc2c1	4	-4	3	-5	4	11
CCc1ccc(C(=O)CSc2ncn[nH]2)cc1	23*	-3	-6	-2	1	-2
Cc1oc(C(C)(C)C)cc1C(=O)Nc1cccc(/C=C\C(=O)O)c1	0	4	23*	-4	-5	-2
O=C(O)c1ccc(S(=O)(=O)Nc2ccc(O)c(Sc3nc4ccccc4s3)c2)cc1	22*	3	4	-2	0	-2
Nc1ccn([C@@H]2O[C@H](C(=O)N[C@H](Cc3ccccc3)C(=O)Nc3ccc4scnc4c3)[C@@H](O)[C@H]2O)c(=O)n1	21*	.	.	.	.	.
O=C(c1ccc([N+](=O)[O-])cc1)N(Cc1ccc(Cl)cc1Cl)N1C(=O)CCCC1=O	1	2	-6	-7	-15	-3
O=C1NC[C@@H](CCCCN2C[C@H](Cc3ccc(O)cc3)N(CCC3CCCCC3)C(=O)C2=O)N(CCC2CCCCC2)C1=O	3	.	4	-20	.	-4
Cn1nc([N+](=O)[O-])c(C(C#N)c2nc3ccccc3n2C)c(Cl)c1=O (configuration not stated)	19	12	9	10	-6	71*
N#C/C(=C\c1cccs1)c1nc2ccccc2[nH]1	0	-6	4	-3	-2	-1
SMILES	PRMT1 inh	TLR4-MyD88 BLA	ABHD5-PLIN5 inh	NOD2 RIPK2 PPI	TLR9-MyD88 inh	Exocytosis inh
O=c1[nH]nc(CNc2ccc(O)cc2)c2ccccc12	25*	-1	-5	-9	-3	3
COc1cccc(CC(=O)Nc2ccc3c(c2)OC2(CCCC2)O3)c1	5	.	3	-6	2	19
COc1cccc(-c2cnc3c(NC=O)cc(-c4cccc(NC(C)=O)c4)cn23)c1	5	.	-3	3	.	3
O=C(O)c1ccccc1NN=Cc1ccccc1	0	.	-10	2	-6	60*
C[C@@H]1C=CCCO[C@]12C(=O)N(Cc1ccc(F)cc1)c1cccc(Br)c12	-1	.	.	.	.	.
COc1ccc(-n2c(-c3ccc(Cl)cc3)c[nH]c2=S)cc1	24*	.	-11	9	5	6
CCn1c(O)c(C=NCc2ccccc2)sc1=S	2	.	-8	-11	3	-6
CN1[C@H](Cc2ccccc2)COc2cccc(F)c2S1(=O)=O	1	.	.	.	.	.
Cc1ccc2c(c1)/C(=C/c1ccco1)C(=O)N2	-2	-20	4	3	-3	1
CCN(CC)C1CC(=O)N(c2ccc(Br)cc2)C1=O (configuration not stated)	46*	.	7	12	-9	42
COC(=O)C(Cc1ccccc1)NC(=O)CCc1c[nH]c2ccccc12 (configuration not stated)	2	.	-4	-9	1	55
Cc1ccc(-c2nc(CS(=O)CC(=O)NCc3ccc4c(c3)OCO4)c(C)o2)cc1 (configuration not stated)	.	.	2	-1	-2	23
COc1ccc(C(c2c(O)ccc3ccccc23)N2CCOCC2)c(OC)c1 (configuration not stated)	67*	-6	96*	48*	1	-6
CC(C)(C)S(=O)(=O)N1Cc2cc(CO)ccc2[C@H]1CCO	5	.	.	.	.	.
O=C(CSc1nnc(-c2ccc(O)cc2)n1Cc1ccco1)c1cccs1	1	3	-4	-2	-1	-5
O=C(NCCO)c1ccc2nc(-c3ccco3)c(-c3ccco3)nc2c1	65*	12	7	0	-1	-2
CCOC(=O)c1c(NC(=O)CC2Sc3ccc(C(F)(F)F)cc3NC2=O)sc(C)c1C (configuration not stated)	-3	6	2	-12	-2	-7
Cc1ccc(C2C3=C(CC(C)(C)CC3=O)OC3=C2C(=O)CC(C)(C)C3)cc1	2	-3	2	-3	4	1
CC1C/C(=C/c2ccccn2)C(=O)/C(=C/c2ccccn2)C1 (configuration not stated)	.	8	76*	16	8	11
CC1(C)C(/C=C/C=C/C=C/C=C2\N(CCCCS(=O)(=O)O)c3ccc4ccccc4c3C2(C)C)=[N+](CCCCS(=O)(=O)[O-])c2ccc3ccccc3c21	.	.	54*	1	13	-23
Cc1c(C(=O)Nc2ccccc2N2CCN(C)CC2)oc2ccc(F)cc12	-8	.	22*	6	12	4
O=C1CSc2ccc(C(=O)Nc3cccc(S(=O)(=O)Nc4ccc(Br)cc4)c3)cc2N1	21*	8	-1	-16	-5	63*

Screening results (PubChem BioAssay)
